# Measured values: PubChem BioAssay (EPA / NIEHS)
# The source made the active and inactive calls. Rule for the calls: active = hit-call score of the fitted dose curve at least 0.9, where 1 is the maximum; inactive = score below 0.9.
# Target: rat CYP2A1, Cyp2a1 (gene 24894) (UniProt P11711)
# Assay: NVS_ADME_rCYP2A1: NovaScreen (NVS) CYP450-related Enzyme Activity (ADME) Assay for rat CYP2A1 (AID 2283114)
# Method: NVS_ADME_rCYP2A1 is a biochemical, single-readout assay that uses extracted gene-proteins in a cell-free assay. Measurements were taken 0.75 hour after chemical dosing in a 96-well plate.NVS_ADME_rCYP2A1 is one of one assay component(s) measured or calculated from the NVS_ADME_rCYP2A1 assay. It is designed to make measurements of enzyme activity, a form of enzyme reporter, as detected with fluorescence intensity signals by Fluorescence technology.Data from the assay component NVS_ADME_rCYP2A1 was analyzed into 1 assay endpoint. This assay endpoint, NVS_ADME_rCYP2A1, was analyzed in the positive analysis fitting direction relative to Acetonitrile as the negative control and baseline of activity. Using a type of enzyme reporter, loss-of-signal activity can be used to understand changes in the enzymatic activity as they relate to the gene Cyp2a1. Furthermore, this assay endpoint can be referred to as a primary readout, because this assay has produced multiple assay endpoints where this one serves a enzymatic activity function. To generalize the intended target to other relatable targets, this assay endpoint is annotated to the cyp intended target family, where the subfamily is xenobiotic metabolism.
# Binding assays used specific radioligands (tritiated, iodinated) with non-radioactive competitive displacement ligands in agonist or antagonist protocols (as indicated) and various reference compounds and inhibitors to titrate specific binding to receptors and transporters. Most enzyme assays (CYPs, kinases, phosphatases, proteases, HDACs) used recombinant protein and specific substrates (fluorescence mostly, some colorimetric and radioactive) and inhibitors, followed by a biochemical separation of substrate and product. All assays for the biochemical HTS were initially run in duplicate at a single concentration (10 uM for CYP450 assays and 25 uM for all others). Assay-chemical combinations meeting a pre-defined threshold (e.g., 30% inhibition and other criteria defined below) were then run in singleton concentration-response format with maximum concentration of 20 uM for CYPs and 50 uM for all others. Each assay was run with positive and negative controls, and concurrent controls on every plate. The follow-up (secondary) screen tested active chemical-pairs in concentration series, as well as a few additional assays not tested in the primary screen, some selected negative inactives, and several cases re-run in the concentration series for confirmatory purposes.
# Chain of rat CYP2A1, Cyp2a1 (gene 24894) (P11711 whole entry, looked up): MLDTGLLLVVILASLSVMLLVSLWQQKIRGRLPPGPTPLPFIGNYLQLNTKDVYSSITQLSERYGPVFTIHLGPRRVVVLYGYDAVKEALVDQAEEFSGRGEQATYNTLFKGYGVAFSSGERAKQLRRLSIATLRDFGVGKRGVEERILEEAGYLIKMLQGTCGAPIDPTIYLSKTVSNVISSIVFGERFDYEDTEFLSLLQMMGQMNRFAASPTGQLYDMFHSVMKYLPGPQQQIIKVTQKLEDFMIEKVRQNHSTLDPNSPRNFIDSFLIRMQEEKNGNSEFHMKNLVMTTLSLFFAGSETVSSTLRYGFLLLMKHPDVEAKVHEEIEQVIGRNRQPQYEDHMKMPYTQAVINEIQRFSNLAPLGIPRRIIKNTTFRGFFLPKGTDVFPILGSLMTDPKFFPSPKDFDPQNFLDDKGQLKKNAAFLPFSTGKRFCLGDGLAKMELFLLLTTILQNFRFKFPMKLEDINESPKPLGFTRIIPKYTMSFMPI
Structure (SMILES),AC50,outcome
CN(C)C(=O)Nc1cccc(C(F)(F)F)c1,4.33 µM (active),–
C[Si](Cn1cncn1)(c1ccc(F)cc1)c1ccc(F)cc1,1.39 µM (active),–
CCOP(=S)(OCC)Oc1ccc2c(C)c(Cl)c(=O)oc2c1,–,inactive
CC(C1CC1)C(O)(Cn1cncn1)c1ccc(Cl)cc1 (stereo not drawn),4.58 µM (active),–
C#CC(C)(C)NC(=O)c1cc(Cl)cc(Cl)c1,1.43 µM (active),–
CCCOCC(=Nc1ccc(Cl)cc1C(F)(F)F)n1ccnc1,0.955 µM (active),–
CCOP(=S)(OCC)Oc1ccc([N+](=O)[O-])cc1,5.89 µM (active),–
CC1(C(=O)Nc2ccc(O)c(Cl)c2Cl)CCCCC1,1.8 µM (active),–
CSC1=N[C@@](C)(c2ccccc2)C(=O)N1Nc1ccccc1,7.68 µM (active),–
CCOC(=O)CC(SP(=O)(OC)OC)C(=O)OCC (stereo not drawn),–,inactive
FC(F)C(F)(F)OCC(Cn1cncn1)c1ccc(Cl)cc1Cl (stereo not drawn),1.85 µM (active),–
C=C(C)[C@H]1Cc2c(ccc3c2O[C@@H]2COc4cc(OC)c(OC)cc4[C@@H]2C3=O)O1,–,inactive
CCC(=O)Nc1ccc(Cl)c(Cl)c1,2.2 µM (active),–
